The values below come from PubChem BioAssay (NCI).

Values joined by “and” are separate entries in the source; they are usually repeats but may differ in a detail not shown here. Equal entries are not always repeated. This is part of a sample that, as a whole, favours compounds with a hit. Of some 83,000 tested, about 20% had one in any assay.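 Growth was measured after 48 h exposure to one concentration of compound in 96-well plates. Values under 10 count as active.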 Active and inactive are the calls of the source.

The test system of this experiment is HCC-2998 colon. Description: NCI-60 one-dose screen, 48 h (100 = growth as untreated, 0 = no growth, -100 = all killed). To be noted: 10 µM. Here is the method: Growth inhibition of the HCC-2998 human tumor cell line is measured as a screen for anti-cancer activity. Cells are grown in 96 well plates and exposed to the test compound for 48 hours. Compounds are tested at a single concentration, which is 10^-5 M for most compounds. The reported endpoint is percent growth (GI% or GIPRCNT), where numbers from 0 - 100% represent growth inhibition, and numbers from -100% - 0 represent cell death. For example, a value of 40 represents 60% growth inhibition. A value of 0 means no net growth occurred over the course of the experiment. A value of -40 indicates 40% of cells at the beginning of the experiment died by the end of the experiment. A value of -100 means all cells are dead at the end of the experiment.
NCI-60 Human Tumor Cell Lines Screen was performed using the standard one-dose NCI protocol, which is described in more detail at https://dtp.cancer.gov/discovery_development/nci-60/default.htm.
Compounds with GIPRCNT values below 10 were considered active. Activity score was based on GIPRCNT using the following formula: […]
Score is 0 for GIPRCNT values of 100 or above, 50 for GIPRCNT values of 0, and 100 for GIPRCNT values of -100.
Turning to `NC(=O)c1cc([N+](=O)[O-])c(Cl)c([N+](=O)[O-])c1Cl`, the growth was 39.2% (inactive).

On to `COc1ccc(/C=C\[N+](=O)[O-])cc1OC`, for which the growth is 61% (inactive) and 54.3% (inactive).

On to `C/C(=C\c1ccc(Cl)c(Cl)c1)[N+](=O)[O-]`, for which the growth was 99.6% (inactive) and 100% (inactive).

Take `C[C@]12CC[C@H]3[C@@H](CCC4=CC(=O)CC[C@@H]43)[C@@H]1CC[C@@H]2OC(=O)N(CCCl)N=O`: the growth was 58.1% (inactive).

Regarding `COc1cc(/C=C\[N+](=O)[O-])ccc1O`, the growth is 100% (inactive) and 83.1% (inactive).

In the case of `CC(Cc1ccc2c(c1)OCO2)NN` (stereo not given), the growth is 101% (inactive).

Regarding `Cc1ccc(NC(=O)CBr)cc1`, the growth is 113% (inactive).

As to `COC1CC2C=C(C)/C=C/C=C/C(=O)NC(c3ccccc3)C/C=C/CCC(O)CC(=O)C2=C1O` (stereo not given), the growth was -53% (active).

As for `CCCCCCCC[N+]12CN3CN(CN(C3)C1)C2`, the growth was 98.3% (inactive).

Consider `COc1ccccc1/C=C/[N+](=O)[O-]`, for which the growth was 88.7% (inactive).

For `C[CH2][Hg][S]c1ccccc1C(=O)O`, the growth was 59.8% (inactive).

On to `O=C(CBr)Nc1ccc(Cl)cc1`, for which the growth is 112% (inactive).

Regarding `O=C(CBr)Nc1ccccc1`, the growth is 105% (inactive).

With `CN(C)CC1(N)C(=O)NC(=O)NC1=O`, the growth is 99.4% (inactive).

As to `COC12c3c(C)cc(O)c4c(=O)occ(c34)C(=O)C1C13COC(=O)c4c(O)cc(C)c(c41)C(=O)C2C3OC(C)=O` (stereo not given), the growth was 97.3% (inactive).

Consider `COc1ccc2c(ccc3oc([N+](=O)[O-])cc32)c1`, for which the growth was -59.3% (active).

In the case of `C=C1C(=O)O[C@@H]2C[C@@H](C)[C@@H]3C=CC(=O)[C@@]3(C)[C@@H](O)[C@H]12`, the growth was -97.7% (active).

With `CC(C)(C)OOC(=O)/C=C\C(=O)OOC(C)(C)C`, the growth was 104% (inactive).

For `NC(=O)c1cc([N+](=O)[O-])c(Cl)c([N+](=O)[O-])c1`, the growth is 109% (inactive).

On to `[Cl][Hg][c]1ccc(Cl)s1`, for which the growth is 111% (inactive).

On to `Cc1cc([N+](=O)[O-])c2ccccc2[n+]1[O-]`, for which the growth is -67.8% (active) and -90.8% (active).

`CC(C)C1(NC(=O)C2CC3c4cccc5[nH]cc(c45)CC3N(C)C2)OC2(O)C3CCCN3C(=O)C(Cc3ccccc3)N2C1=O` (stereo not given): the growth is 105% (inactive).

`O=C(O)c1cc(Cc2ccc(O)c(C(=O)O)c2)ccc1O` (tested in a mixture with another compound): the growth is 53.9% (inactive).

In the case of `O=S(=O)(F)c1ccc(Cl)cc1`, the growth is 83.2% (inactive).

In the case of `COc1cc(/C=C/[N+](=O)[O-])cc(Br)c1OC`, the growth is -90.9% (active).

For the molecule `N#CCc1ccccc1`, the growth is 106% (inactive).

With `CN(CCCl)c1ccc(/C=C/C2=[N+](C)c3ccccc3C2(C)C)cc1`, the growth is 26% (inactive).

`CCOP(=O)(OCC)/C(C#N)=C/c1ccc(Br)cc1`: the growth was 102% (inactive).

On to `O=C(CCl)Nc1ccc(Cl)cc1`, for which the growth is 98.3% (inactive).

Regarding `COS(=O)(=O)c1ccccc1`, the growth is 101% (inactive).

For the molecule `O=C1C=Cc2ccccc2C1=O`, the growth is 112% (inactive).

With `Cc1cc(C(C)(C)c2ccc(O)c(C)c2)ccc1O`, the growth was 104% (inactive).

For the molecule `NNc1ccccc1`, the growth was 104% (inactive).

For `C=NCC#N`, the growth is 100% (inactive) and 125% (inactive).

Turning to `C[C@@H]1C[C@@H]([C@H](O)CC2CC(=O)NC(=O)C2)C(=O)[C@@H](C)C1`, the growth is 2.14% (active).

As to `Oc1ccccc1-c1ccccc1`, the growth was 92.7% (inactive).

`O=[N+]([O-])c1ccc(N2CCOCC2)c2c1no[n+]2[O-]`: the growth was -49.1% (active).

On to `O=[N+]([O-])/C=C/c1ccc([N+](=O)[O-])cc1`, for which the growth is -91% (active) and 98.9% (inactive).

As to `O=[N+]([O-])/C=C/c1ccc(Cl)cc1[N+](=O)[O-]`, the growth was 105% (inactive).

With `CS(=N)(=O)CCC(N)C(=O)O` (stereo not given), the growth is 92.7% (inactive).
